ELG1 genotox: qHTS screen for small molecules that induce genotoxicity in human embryonic kidney (HEK293T) cells expressing luciferase-tagged ELG1. actives 1.3% (n = 330,000). Potency, µM (doses to about 46 µM), for the others: top-dose activity change, positive = activation, usual class: activators. HEK293T ELG1-luciferase reporter, luminescence, 16 h; further: % of control where 0% means no effect; nearly all actives have a fitted effect of over 60% in size
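Screening used a luciferase reporter fused to human ELG1 in HEK293T cells. Luminescence was read on a CCD plate imager after 16 hr exposure and 30 min ONE-Glo incubation.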
ELG1 DNA repair: qHTS screen for small molecules that inhibit ELG1-dependent DNA repair in human embryonic kidney (HEK293T) cells expressing luciferase-tagged ELG1. HEK293T ELG1-luciferase reporter, luminescence, 16 h; DNA damage induced by 5-fluorouridine. Potency, µM (top dose mostly 46.1 µM), for the others: at the top dose activity change, negative = inhibition, most hits filed as inhibitors. actives 2.3% (n = 330,000). AID 504467, 2011; further: on the % scale 0 is the no-effect control and ±100 the full control effect; nearly all actives have a fitted effect of over 55% in size
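Step one: seed 2,000 cells per well. Step two: pin-transfer compound or DMSO alongside 5-fluorouridine. Step three: incubate 16 hr, 37 °C, 5% CO2. Step four: add ONE-Glo, wait 30 min, read luminescence.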
FLuc modulator: qHTS profiling assay for firefly luciferase inhibitor/activator using purifed enzyme and Km concentrations of substrates (counterscreen for miR-21 project); Luciferin 4-monooxygenase (Photinus pyralis), P08659; purified FLuc, Km substrates, luminescence inhibition; Potency, µM (titrated, usually from 57.5 µM), inactives show top-dose activity change, negative = inhibition, most hits filed as inhibitors; actives 6.9% (n = 360,000); AID 588342, 2011;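 further: plate controls were vehicle for no effect and reference inhibitor for full effect; nearly all actives have a fitted effect of over 55% in size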
Target sequence (P08659 whole entry, looked up): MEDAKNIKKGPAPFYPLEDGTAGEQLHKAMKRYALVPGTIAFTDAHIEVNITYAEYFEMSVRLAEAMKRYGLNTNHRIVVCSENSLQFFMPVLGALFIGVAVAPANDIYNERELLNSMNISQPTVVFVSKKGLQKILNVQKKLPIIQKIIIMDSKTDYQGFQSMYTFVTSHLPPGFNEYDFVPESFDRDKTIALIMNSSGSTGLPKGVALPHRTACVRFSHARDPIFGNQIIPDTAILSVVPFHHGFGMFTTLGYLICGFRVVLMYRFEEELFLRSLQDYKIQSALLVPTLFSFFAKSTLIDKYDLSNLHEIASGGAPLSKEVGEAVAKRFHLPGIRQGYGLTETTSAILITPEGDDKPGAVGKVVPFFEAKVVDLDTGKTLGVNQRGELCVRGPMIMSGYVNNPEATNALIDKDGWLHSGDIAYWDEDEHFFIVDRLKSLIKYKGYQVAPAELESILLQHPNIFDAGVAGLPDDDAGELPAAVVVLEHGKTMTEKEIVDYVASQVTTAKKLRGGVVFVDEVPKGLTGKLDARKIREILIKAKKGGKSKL
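Purified P. pyralis luciferase, 10 nM final, with Km-level 10 uM D-luciferin and 10 uM ATP in 50 mM Tris acetate pH 7.5, 10 mM Mg acetate, 0.01% Tween-20, 0.05% BSA; 6-point qHTS titration about 60 µM downward; luminescence read.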
Rab9 promoter act: qHTS Assay for Rab9 Promoter Activators; Huh7 Rab9 promoter-luciferase reporter, luminescence, 24 h; Potency, µM (series often up to 9.22 µM), for the others: at the highest dose activation, negative = inhibition, usual class: activators; actives 2.8% (n = 320,000); further: % of control where 0% means no effect; nearly all actives have a fitted effect of over 60% in size
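Luciferase signal after 10 min detection reagent at ambient indicates Rab9 promoter upregulation; stably transfected Huh7 cells were treated 24 h with compound in DMSO at 37 °C, 5% CO2.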
SMN2 splice up: qHTS Assay for Enhancers of SMN2 Splice Variant Expression | HEK293 SMN2-luciferase splicing reporter, luminescence, 30-36 h | Potency, µM (highest dose often 46.1 µM), without a hit: top-dose activity change, positive = activation, hits mostly activators | actives 2.8% (n = 210,000) | AID 1458, 2008; further: % of control where 0% means no effect; nearly all actives have a fitted effect of over 55% in size
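HEK293 cells carry an SMN2 […]–luciferase reporter in which exon 7 inclusion puts luciferase in frame. Cells were plated 10-12 h before compound addition, then incubated 30-36 h at 37C. ONE-Glo luminescence was read; sodium butyrate at 4.5 mM final served as control.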
NPC1 prom act: qHTS Assay for NPC1 Promoter Activators; Potency, µM (series often up to 9.22 µM), inactives show top-dose activation, actives largely listed as activators; Huh7 NPC1 promoter luciferase reporter, 24 h; actives 2.4% (n = 320,000); further: % of control where 0% means no effect; nearly all actives have a fitted effect of over 60% in size
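Luciferase expression driven by the NPC1 promoter was measured in stably transfected Huh7 cells after a 24 h compound incubation, using a luciferase reagent and a luminescence read.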
* = called active by the depositor; u = inconclusive; x = no result given; [ ] = remark or other dose. Sampled rows, rich in hits. Any-hit rate of the full collection: about 9.2%. The call rests on the fitted dose curve; in most records, active means well fitted curve in the direction sought with a large enough effect; inconclusive means small, poorly fitted or top-dose-only effect, or another doubt; inactive means no such curve, though single readings can be large; an effect the other way counts as inactive or inconclusive. Potency means the concentration at half of the fitted maximal effect.

SMILES | ELG1 genotox | ELG1 DNA repair | FLuc modulator | Rab9 promoter act | SMN2 splice up | NPC1 prom act
C/C(=N\Nc1nccnc1Cl)c1ccc(O)c(C)c1 | u | u | 10.7µM* | u | x | u
COc1cccc(/C=N/NC(=O)c2ccc(=O)[nH]n2)c1O | 10.5% | -23.4% | 3.38µM* | -7.3% | x | 0.3%
CCCc1cc2c(=O)c(-c3ccc4c(c3)OCCO4)coc2cc1OC(=O)c1ccco1 | 18.1% | u | 5.36µM* | 1.58µM* | u | 1.26µM*
COc1cccc(CSc2nc3ccccc3[nH]2)c1 | u | u | 4.26µM* | 1µM* | 15.8µM* | 3.55µM*
N#CC(=C1N=c2ccccc2=N1)c1c(O)[nH]c2ccccc12 | 21.3% | u | u | 15.6% | 20.7% | 11.7%
Fc1ccc(-c2nc3n(n2)Cc2ccccc2-3)cc1 | 0.411µM* | u | 0.601µM* | u | 2.82µM* | u
COc1ccc(C(=O)O/N=C(\N)c2cccc(C)c2)cc1OC | u | u | 21.3µM* | u | x | u
O=C1C(c2ccnc3ccccc23)=C(O)c2ccccc21 | u | u | 0.107µM* | u | 0.398µM* | 2.51µM*
CC(C)n1c(SC2C(=O)CC(C)(C)CC2=O)nc2c1c(=O)n(C)c(=O)n2C | 9.8% | 2.2% | 0.2% | 5.3% | 11.2µM* | -3.7%
Cc1ccc(Cl)cc1Nc1nc(-c2sc(NC(=O)c3ccco3)nc2C)cs1 | -3.1% | 8.2µM* | 0.4% | -14.6% | -77.0% | -12.9%
CC1=CC2=NC(=O)/C(=C\c3cc(C)n(-c4ccccc4)c3C)C(=N)N2O1 | -1.7% | -0.6% | 5.36µM* | 0.2% | 2.3%[1.84 µM] | 1.0%
COc1cc(C(=O)NCCCc2nc3ccccc3n2CC(C)C)cc(OC)c1OC | x | x | -2.4% | x | 4.3% | x
CCOC(=O)c1c(C)sc(-c2c(-c3ccc(OC)c(F)c3)[nH]c3c2c(=O)[nH]c(=O)n3C)c1O | x | x | -0.8% | x | x | x
Cc1ccc(O)c(-c2cc(-c3cccc(F)c3)n[nH]2)c1 | 9.9% | u | u | -8.7% | u | -2.6%
CCc1ccc(NC(=O)Nc2cn(C)c(=O)c3ccccc23)cc1 | x | x | -2.9% | x | x | x
CC[C@@]1(C(=O)OC)N[C@H](CN(C)C(=O)Nc2ccc(C(F)(F)F)cc2)[C@@H]2C(=O)N(C)C(=O)[C@@H]21 | -0.7% | 0.6% | x | x | x | x
CCN(CC(=O)Nc1ccc2c(c1)OCCO2)C(=O)c1cccc(OCC(C)C)c1 | -0.3% | 3.3% | -0.1% | 10.1% | x | 1.1%
CCOC(=O)C(=CNc1ccc(-c2ccco2)c(Cl)c1)C(=O)OCC | -9.2% | u | -19.9% | -0.3% | x | 0.9%
COc1ccc(NC(=O)c2sc3nc(N4CCCC4)c4c(c3c2N)CC(C)(C)OC4)cc1 | 0.7% | 5.8µM* | -1.7% | -5.2% | x | -10.8%
COc1ccc(-c2nnc(SCc3cccc(Cl)c3)o2)cc1 | x | x | u | x | -22.1% | x
Cc1nnc(SCc2ccccc2)[nH]c1=O | -1.4% | -4.7% | u | 2.7% | x | -1.1%
CCc1cccc(C)c1NC(=O)COCc1cc(-c2ccc3c(c2)OCO3)on1 | x | x | -19.0% | x | x | x
COc1ccc(-c2nc3n(c(=O)c2C#N)CCS3)cc1 | -3.0% | 4.7% | -1.9% | 4.3% | -14.3% | 4.8%
CO[C@H]1OC[C@@]2(C)[C@@H]3C4=C(CN2C(=O)OC(C)(C)C)[C@H](C)[C@H](CO)[C@H](CO)[C@H]4CC[C@H]13 | x | x | x | x | 0.5% | x
COc1ccc(NC(=O)Nc2ccc(N3CCOCC3)c3nonc23)c(OC)c1 | 6.3% | 18.3% | -1.0% | -3.0% | 7.0% | -0.4%
CCc1ccc(C(=O)NC(CCSC)C(=O)OC)cc1 (stereo not given) | -1.8% | 8.3% | 19µM* | 6.1% | 5.1% | -3.5%
Clc1ccc(C2Nc3cccc4cccc(c34)N2)cc1Cl | -3.0% | 0.0% | 23.9µM* | 15.9% | x | 25.5%
O=[N+]([O-])c1ccccc1/C=N/OCc1ccccc1 | u | u | 10.7µM* | u | x | 3.98µM*
